According to paper PMC5540273 (PLoS ONE, 2017):

Tests used:
Conditions in all cases: concentration: 1 μM, replicates: in singlicate; n = 1
IRAK4 = test system: IRAK4
ITK = test system: ITK
[1] = test system: JAK1(JH1domain-catalytic)
[2] = test system: JAK1(JH2domain-pseudokinase)
[3] = test system: JAK2(JH1domain-catalytic)
[4] = test system: JAK3(JH1domain-catalytic)
JNK1 = test system: T1, JNK1
T1 construct: gene MAPK8

JNK2 = test system: T2, JNK2
T2 construct: gene MAPK9

JNK3 = test system: T3, JNK3
T3 construct: gene MAPK10

KIT-autoinhibited = test system: KIT-autoinhibited
KIT = test system: KIT
LATS1 = test system: LATS1
LATS2 = test system: LATS2
LCK = test system: LCK
LIMK1 = test system: LIMK1
LIMK2 = test system: LIMK2
LKB1 = test system: T4, LKB1
T4 construct: gene STK11

LOK = test system: T5, LOK
T5 construct: gene STK10

LRRK2 = test system: LRRK2
LTK = test system: LTK
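Also: KINOMEscan kinase panel screen.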

Structure (SMILES)	%Inh (IRAK4)	%Inh (ITK)	%Inh [1]	%Inh [2]	%Inh [3]	%Inh [4]	%Inh (JNK1)	%Inh (JNK2)	%Inh (JNK3)	%Inh (KIT-autoinhibited)	%Inh (KIT)	%Inh (LATS1)	%Inh (LATS2)	%Inh (LCK)	%Inh (LIMK1)	%Inh (LIMK2)	%Inh (LKB1)	%Inh (LOK)	%Inh (LRRK2)	%Inh (LTK)
O=S(=O)(c1ccc(-c2ccnc3[nH]ccc23)cc1)N1CCCC1 [GSK846226]	2%	10%	16%	3%	86%	0%	26%	24%	17%	0%	23%	0%	68%	5%	7%	21%	5%	0%	0%	0%
COc1ccc(Nc2nccc(-c3cccc(NC(=O)c4cc5cc(F)ccc5[nH]4)c3)n2)cc1 [GSK1229782]	3%	23%	34%	0%	10%	0%	28%	34%	15%	0%	57%	5%	6%	46%	0%	12%	12%	0%	42%	19%
COc1cc2nccc(Nc3ccc(NC(=O)c4ccc(C)cc4)c(O)c3)c2cc1OC.Cl [GW440132]	0%	20%	12%	0%	0%	0%	16%	29%	7%	0%	38%	0%	0%	83%	4%	1%	2%	0%	28%	0%
COc1ccc2nc(-c3cccc(C)n3)nc(Nc3ccncc3)c2c1 [GSK204919]	0%	13%	0%	80%	10%	0%	0%	60%	36%	0%	26%	0%	0%	4%	20%	3%	0%	0%	0%	0%
Cc1cccc(-c2nc(Nc3ccncc3)c3ccccc3n2)n1 [GW855857]	0%	24%	0%	74%	0%	0%	0%	6%	21%	0%	10%	3%	0%	9%	12%	5%	18%	37%	0%	21%
CC(C)(C)c1ccc(C(=O)Nc2cn3cc(-c4cccnc4)ccc3n2)cc1	70%	24%	0%	45%	6%	2%	24%	0%	5%	0%	91.5%	23%	10%	8%	16%	20%	24%	79%	0%	19%
CC(C)(C)c1ccc(C(=O)Nc2cn3cc(Cl)ccc3n2)cc1	0%	0%	0%	7%	1%	0%	0%	0%	0%	42%	74%	10%	0%	26%	0%	0%	4%	8%	0%	0%
COc1ccccc1CNC(=O)c1cc(C(=O)c2ccccc2C)c[nH]1 [GSK364507]	23%	16%	19%	0%	0%	0%	45%	9%	16%	0%	41%	0%	0%	12%	8%	5%	0%	0%	0%	0%
Cc1cccc(-c2nc(C)cc(Nc3ccncc3)n2)n1 [GSK257997]	1%	12%	13%	0%	0%	0%	4%	43%	32%	0%	17%	0%	0%	34%	11%	19%	8%	0%	0%	16%
CN1C(=O)C(Nc2ccc(Cl)c(C(=O)O)c2)=C(c2ccc(Cl)cc2)C1=O [SB-404290]	0%	4%	0%	17%	8%	0%	26%	2%	7%	0%	1%	15%	15%	23%	7%	0%	18%	4%	0%	9%
